Hits are enriched below; roughly 2.3% of the tested compounds scored in any of these assays.
FUS yeast rescue: qHTS for Suppressors of FUS Proteinopathy: Primary screen using FUS-linked yeast assay | AID 1347120, 2019 | S. cerevisiae FUS-expressing, growth rescue, OD600, 24 h | Potency, µM (titrated, usually from 76.6 µM), usual class: activators | actives 0.24% (n = 390,000);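 note: plate controls were DMSO vehicle for no effect and reference control for full effect; nearly all actives have a fitted effect of over 55% in size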
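Compound concentration series was pinned onto galactose-induced FUS-expressing yeast seeded at OD 0.005. Plates sat 24hr at 30C; absorbance at 600 nm gave growth. DMSO served as background control.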
aSyn rescue: qHTS of alpha-syn Inhibitors. actives 0.14% (n = 370,000). AID 652106, 2013. Yeast expressing alpha-synuclein, growth rescue, BacTiter-Glo, 24 h. Potency, µM (highest dose often 46.1 µM), inactives show at the top dose growth rescue (activation), most hits filed as activators; note: % of control where 0% means no effect; nearly all actives have a fitted effect of over 65% in size
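Rescue of yeast growth: cells expressing toxic alpha-synuclein, induced in galactose at OD600 0.02, incubated with compound 24 h at 30 C. ATP luminescence quantified growth; inhibitors of toxicity appear as activators.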
Chronic BCR inh: qHTS Assay to Find Inhibitors of Chronic Active B-Cell Receptor Signaling; ABC-DLBCL IkBa-CBG/CBR reporter, luminescence ratio, 4 h; Potency, µM (top dose mostly 46.1 µM), for the others: at the highest dose activity change, negative = inhibition, usual class: inhibitors; actives 0.05% (n = 340,000); AID 493014, 2011; active = well fitted inhibition curve with a large enough effect in the signal ratio, with a control signal flat, not every such curve was filed as active; inconclusive = small, poorly fitted or top-dose-only effect, or effect the other way, or a change in a side signal; the % refers to the signal ratio;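 note: plate controls were basal doxycycline-induced cells for no effect and cells given 10 µM MG132 for full effect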
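TMD8 human ABC-DLBCL cells with doxycycline-inducible IκBα–green luciferase fusion and unfused red luciferase, in 0.5% FBS medium; compounds up to 46 uM, 4 h at 37C. Green/red luminescence ratio, filter-overlap corrected, fitted to concentration-response curves.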
uPA generation: qHTS for Inhibitors of Cell Surface uPA Generation | actives 0.31% (n = 330,000) | Potency, µM (doses to about 38.3 µM), for the others: top-dose activity change, negative = inhibition, actives largely listed as inhibitors | cell surface uPA generation assay, qHTS; active = well fitted inhibition curve with a large enough effect; inconclusive = small, poorly fitted or top-dose-only effect; inactive = no such curve, though single readings can be large or run the other way; tested in mouse RAW 264.7 cells; note: % is set by controls: 0 for no effect and ±100 for the full control effect; nearly all actives have a fitted effect of over 55% in size
Abeta yeast res: qHTS for compounds that reverse cellular toxicity of Amyloid beta (A-beta) peptide in yeast: Primary Screen | yeast expressing A-beta42, growth rescue, OD600, 48 h; response scale: 0% DMSO, 100% iron-clioquinol control | Potency, µM (doses to about 46.1 µM), hits mostly activators | actives 0.063% (n = 410,000) | AID 1347071, 2019; note: nearly all actives have a fitted effect of over 55% in size
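Growth rescue measured by 600 nm absorbance after 48 h yeast culture at 30 C with compound. Values normalized between DMSO and an equimolar ferric chloride plus clioquinol control.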
TDP-43 yeast inh: qHTS of TDP-43 Inhibitors. TDP-43 expressing yeast growth rescue, BacTiter-Glo, 24 h. Potency, µM (series often up to 46.1 µM), without a hit: top-dose growth rescue (activation), hits mostly activators. actives 1.8% (n = 410,000). AID 652104, 2013; note: % of control where 0% means no effect; nearly all actives have a fitted effect of over 50% in size
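Yeast cells expressing TDP-43 under galactose induction are exposed to compounds for 24 hr at 30 deg C. BacTiter-Glo luminescence measures growth, so protective compounds score as activators.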
Active calls of the source: *; i = inactive; ? = inconclusive; / = no result shown; [ ] = another dose, or the depositor's remark. Unless noted, calls come from the whole dose curve; as a rule, active = well fitted curve in the direction sought with a large enough effect; inconclusive = small, poorly fitted or top-dose-only effect, or another doubt; inactive = no such curve, though single readings can be large; an effect the other way counts as inactive or inconclusive. Potency is the fitted concentration of half-maximal effect.

SMILES	FUS yeast rescue	aSyn rescue	Chronic BCR inh	uPA generation	Abeta yeast res	TDP-43 yeast inh
CC1CCCC(C)N1CCCNC(=O)c1nn(C)c2c1CSc1ccccc1-2 (stereo unspecified)	i	6%	-15%	-4%	i	2%
Cc1cccc(N2C(S)=C(C#N)C(=O)NC23CCCCC3)c1	/	8%	-1%	14%	i	-25%
CCc1ccc(-n2c(CCC(=O)O)ccc2-c2cccs2)cc1	i	/	/	/	i	?
Clc1cccc(N2CCN(c3c4c(nc5nncn35)CCC4)CC2)c1	i	/	/	/	i	18µM*
O=C(NCCNc1ccc([N+](=O)[O-])cc1C(F)(F)F)c1ccccc1	/	12%	7%	0%	i	22µM*
O=C(NCc1ccc(-c2csnn2)cc1)C1CC1	i	3%	1%	5%	i	-6%
CCOC(=O)Cc1c(-c2cccc(Cl)c2)nc2c3ccccc3ccn12	i	1%	/	/	i	13µM*
COc1ccccc1CCn1c(N)cc(=O)[nH]c1=O	i	?	5%	-20%	i	-4%
CCCCCCCCN1C(=O)[C@@H](CC(=O)N2CCN(C(=O)C3CC3)CC2)C[C@@]2(C(=O)OC)C1=C[C@H](COCc1ccccc1)O[C@@H]2C	28µM*	/	/	/	/	/
COc1cc(-c2noc(C)c2/C=C/c2cccc([N+](=O)[O-])c2)cc(OC)c1OC	i	2%	?	0.11µM*	i	11%
COc1ccc(C2=CC(=O)C[C@H](c3ccc(F)cc3)C2)cc1F	?	8%	8%	-6%	i	22µM*
Cc1cc(C2=CC(=O)C[C@H](c3ccc(F)cc3)C2)ccc1F	i	8%	/	/	i	22µM*
Cc1cc(C(=O)NCc2ccc3c(c2)OCO3)ccc1[N+](=O)[O-]	i	-10%	-2%	5%	?	18µM*
Cc1ccc(S(=O)(=O)c2c(N)n(/N=C/c3ccco3)c3nc4ccccc4nc23)cc1	i	1%	8%	1%	i	14µM*
O=C(Cc1ccc(S(=O)(=O)N2CCOCC2)s1)Nc1ccc2c(c1)CCC2	i	4%	-1%	2%	i	2%
CC(C)(C)S(=O)N1Cc2cc(CO)cc(CCO)c2[C@H]1CCO (stereo partly specified)	i	0%	/	9%	i	15%
COCc1cc(=O)[nH]c(SCCS(=O)(=O)c2ccc(C)cc2)n1	i	-3%	?	-8%	i	-2%
COc1ccc(OC(C)C(=O)Nc2cccc([N+](=O)[O-])c2)cc1 (stereo unspecified)	/	-8%	0%	-1%	i	10µM*
O=C1c2ccccc2S(=O)(=O)c2cc(C(=O)N3CCN(c4ccccc4)CC3)ccc21	i	21%	/	-9%	i	18µM*
CC(CNC(=O)c1nnc(Cc2ccc(F)cc2)o1)c1ccccc1 (stereo unspecified)	i	/	/	/	i	?
COc1cccc(NC(=O)c2cnn(-c3ccccc3)c2C)c1	i	3%	?	10µM*	i	20µM*
Cc1cc(Cl)ccc1C1=CC(=O)C[C@H](c2ccc(F)cc2)C1	i	-10%	?	3%	i	14µM*
CC1(C(=O)NCc2ccc(C(F)(F)F)cc2)CCN1Cc1ccc(-c2ccccc2)o1 (stereo unspecified)	?	16µM*	/	/	i	19%
FCCCOc1ccc(-c2ccnc3ncnn23)cc1	i	4%	?	/	i	22µM*
COc1cc(/C=N/Nc2nncn2/N=C/c2ccc(O)c(OC)c2)ccc1O	i	-14%	?	-15%	i	-3%

Compound activity: PubChem, National Center for Advancing Translational Sciences (NCATS)
